These results are taken from PubChem BioAssay (NCI).

SMILES strings stand for the structures. About 83,000 compounds went through this panel and 20% of them were active in at least one assay; those are over-represented in the sample as a whole.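 The endpoint reported here, percent growth, reads 100 for growth as untreated, 0 for no net growth and -100 for all cells dead.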 Calls of active or inactive are those of the source. How the source made its calls: active means growth percent below 10; inactive means the rest.

The assay has as its system PC-3 prostate. As to the kind of experiment: NCI-60 one-dose screen, 48 h (100 = growth as untreated, 0 = no growth, -100 = all killed). The following applies: 10 µM unless noted.
Turning to `CC/C(=C(/c1ccc(Cl)cc1)c1ccc(OCCN2CCCC2)cc1)c1ccc(OC)cc1`, the growth was 47.5% (inactive).
For `Nc1ncnc2c1N=C(c1ccc(Cl)cc1)CC(c1ccc3c(c1)OCO3)N2` (stereo not given), the growth is 85.2% (inactive).
Regarding `N=C(N)c1ccc(-c2ccc(-c3ccc(F)cc3)o2)o1`, the growth was 19.3% (inactive).
Under `CCCCC(=O)c1ccco1` stands 85.8% (inactive).
For the compound `C/C(=C(/c1ccc(Cl)cc1)c1ccc(OCCN2CCCC2)cc1)c1ccc(Cl)cc1`, the growth was 66.4% (inactive).
Regarding `COC(=O)c1c2c(c[n+]([O-])c1C)C(=O)C(NCc1ccccc1)=CC2=O`, the growth is -11.1% (active).
Under `Fc1ccc(-c2nn(-c3ccccc3)cc2-c2nc3ccccc3o2)cc1` stands 51.6% (inactive); under `COc1ccc2c3c([nH]c2c1)C(=O)c1nc(C)ccc1C3=O`, 45.7% (inactive); under `CCN(C(=O)N1CCN(c2cc3c(cc2F)c(=O)c(C(=O)O)cn3C2CC2)CC1)c1nc(-c2ccc(Cl)cc2)cs1`, 10.1% (inactive).
On to `CCCNC(=O)Oc1ccc(/C(=C(/C)Cc2ccc(OC)cc2)c2ccc(OCCCN(C)C)cc2)cc1`, for which the growth is 74.4% (inactive).
Under `CC(=O)OCc1nc(C#N)c(N(C)C)o1` stands 104% (inactive); under `Cn1ccnc1C(=O)C(=O)Nc1ccc(CC(=O)Nc2ccccc2)cc1`, 107% (inactive); under `O=C(CN1C(=O)CCC1=O)Nc1ncc(Cc2ccc(F)cc2)s1`, 92.4% (inactive).
Under `CNc1nc(S(=O)c2ccc(C#N)cc2)nc2ccccc12` (stereo not given) stands 89.2% (inactive); under `Cn1c(-c2ccc(Br)cc2)c(O)c(=O)c2c(F)cccc21`, 105% (inactive).
Next, `CCN(CC)CCCN1C(=O)c2c(c(C)c3c(oc4cc(O)ccc43)c2C)C1=O`: -67.5% (active).
Take `Cn1ccc2c3c(ccc21)CC3=O`: the growth is 110% (inactive).
Under `O=C1N[C@@H]2NC(=[N+]3CCOCC3)N[C@@H]2N1` stands 106% (inactive); under `CCCCCOc1ccc(C(=O)/C(Br)=C/C(=O)O)cc1`, 99.6% (inactive).
For the compound `O=C(/C=C/c1ccccc1)c1cccc(OCCCOc2cccc(C(=O)/C=C/c3ccccc3)c2)c1`, the growth is 82.8% (inactive).
As for `O=C(Cc1ccccc1)Nc1nc(O)c(/C=C2\C(=O)C=Cc3ccccc32)s1`, the growth was 92.4% (inactive).
For the compound `Nc1c(C(=O)Nc2ccncc2)sc2nc3c(cc12)CCCCCC3`, the growth was 90.3% (inactive).
Next, `COc1ccc(C(=O)Nc2cccc(C3CC(=O)c4c(cc(OC)c(OC)c4OC)O3)c2)cc1` (stereo not given): 20.4% (inactive); `O=C(c1cc2ccccc2o1)c1nn(-c2ccccc2)/c(=N/N=Cc2cn(-c3ccccc3)nc2-c2cc3ccccc3oc2=O)s1`: 93% (inactive); `CCCCCCCCCCCCCCCCCCOc1ccccc1CC(=O)NCC[N+]1(C)CCCC1`: 4.91% (active).
Under `O=C(CSc1nc(-c2ccccc2)[nH]c1S(=O)(=O)c1ccccc1)NC1CC1` stands 80.8% (inactive); under `CC(C)N1CCN(Cc2ccc3c(NNC(=O)c4ccccc4)nc4cc(F)ccc4n23)CC1`, 36.9% (inactive).
In the case of `O=S(=O)(NCCCNc1nccc(-c2c(-c3ccc(F)c(O)c3)nc3occn23)n1)c1ccccc1`, the growth is 79.1% (inactive).
Under `COc1cc(-c2csc(NC(=O)c3cc(-n4cnc(C)c4)cc(C(F)(F)F)c3)n2)cc(OC)c1OC` stands 37.3% (inactive); under `COc1cc2c(c(OC)c1OC)CCC(c1cccc(C(=O)Nc3cccc(Br)c3)c1)O2` (stereo not given), 49.1% (inactive).
Regarding `Cc1nn(-c2ccccc2)c(Oc2ccccn2)c1-c1nc2ccccc2s1`, the growth is 91% (inactive).
Next, `CSc1nnc(-c2cnn3c2NC(c2ccccc2)C3)n1-c1ccc(C(F)(F)F)cc1` (stereo not given): 46.3% (inactive); `Cc1ccc(-c2cc(-c3ccc(Cl)cc3)nc(NC(=O)c3cccnc3)n2)cc1`: 85.5% (inactive); `CC1=C(C(=O)OC(C)C)C(c2ccc3c(c2)OCO3)NC(=S)N1` (stereo not given): 86% (inactive).
Take `CCOC(=O)c1c2c(n3ccc(C)cc13)C(=O)c1ccccc1C2=O`: the growth is 78% (inactive).
Consider `O=S(=O)(NCCNc1cc(-c2c(-c3cccc(O)c3)nc3sccn23)ccn1)c1ccc(C(F)(F)F)cc1`, for which the growth was 31.4% (inactive).
As for `Cc1nc2ncnc(Cl)c2[nH]1`, the growth was 90.5% (inactive).
In the case of `N#Cc1nn(-c2cc(=O)[nH]c3ccc(Cl)cc23)c(N)c1C#N`, the growth is -87.3% (active).
In the case of `C#COc1cccc(Nc2ncnc3ncc(NC(=O)CCl)cc23)c1`, the growth is 20.6% [6.25 µM] (inactive).
In the case of `COC(=O)[C@]1(C)CCC[C@]2(C)[C@H]3C[C@H]4C(C(C)C)=C[C@]3(CC[C@H]21)[C@H]1[C@@H]4[C@@H](OCCC#N)CC[C@@H]1OCCC#N`, the growth was 2.36% (active).
